Data taken from PubChem BioAssay AID504333 (National Center for Advancing Translational Sciences (NCATS), 2011).
Out of some 360,000 compounds screened, about 16,000 (4.4%) were called active. Another 9% or so got no clear call; they are omitted. This is one part of a sample in which actives are shown more often than they occur. Unmarked numbers belong to inactive results. The call rests on the fitted dose curve; in most records, active means well fitted inhibition curve with a large enough effect; inconclusive means small, poorly fitted or top-dose-only effect; inactive means no such curve, though single readings can be large or run the other way.

biological target: Bromodomain adjacent to zinc finger domain protein 2B (Homo sapiens) (UniProt Q9UIF8); assay: qHTS Assay for Inhibitors of BAZ2B; conditions: AlphaScreen BAZ2B-H3K14Ac peptide displacement; series mostly up to 114 µM; activity change, negative = inhibition: at the top concentration; further: nearly all actives have a fitted effect of over 60% in size
Sequence (Q9UIF8 whole entry, looked up, the tested form may be a part): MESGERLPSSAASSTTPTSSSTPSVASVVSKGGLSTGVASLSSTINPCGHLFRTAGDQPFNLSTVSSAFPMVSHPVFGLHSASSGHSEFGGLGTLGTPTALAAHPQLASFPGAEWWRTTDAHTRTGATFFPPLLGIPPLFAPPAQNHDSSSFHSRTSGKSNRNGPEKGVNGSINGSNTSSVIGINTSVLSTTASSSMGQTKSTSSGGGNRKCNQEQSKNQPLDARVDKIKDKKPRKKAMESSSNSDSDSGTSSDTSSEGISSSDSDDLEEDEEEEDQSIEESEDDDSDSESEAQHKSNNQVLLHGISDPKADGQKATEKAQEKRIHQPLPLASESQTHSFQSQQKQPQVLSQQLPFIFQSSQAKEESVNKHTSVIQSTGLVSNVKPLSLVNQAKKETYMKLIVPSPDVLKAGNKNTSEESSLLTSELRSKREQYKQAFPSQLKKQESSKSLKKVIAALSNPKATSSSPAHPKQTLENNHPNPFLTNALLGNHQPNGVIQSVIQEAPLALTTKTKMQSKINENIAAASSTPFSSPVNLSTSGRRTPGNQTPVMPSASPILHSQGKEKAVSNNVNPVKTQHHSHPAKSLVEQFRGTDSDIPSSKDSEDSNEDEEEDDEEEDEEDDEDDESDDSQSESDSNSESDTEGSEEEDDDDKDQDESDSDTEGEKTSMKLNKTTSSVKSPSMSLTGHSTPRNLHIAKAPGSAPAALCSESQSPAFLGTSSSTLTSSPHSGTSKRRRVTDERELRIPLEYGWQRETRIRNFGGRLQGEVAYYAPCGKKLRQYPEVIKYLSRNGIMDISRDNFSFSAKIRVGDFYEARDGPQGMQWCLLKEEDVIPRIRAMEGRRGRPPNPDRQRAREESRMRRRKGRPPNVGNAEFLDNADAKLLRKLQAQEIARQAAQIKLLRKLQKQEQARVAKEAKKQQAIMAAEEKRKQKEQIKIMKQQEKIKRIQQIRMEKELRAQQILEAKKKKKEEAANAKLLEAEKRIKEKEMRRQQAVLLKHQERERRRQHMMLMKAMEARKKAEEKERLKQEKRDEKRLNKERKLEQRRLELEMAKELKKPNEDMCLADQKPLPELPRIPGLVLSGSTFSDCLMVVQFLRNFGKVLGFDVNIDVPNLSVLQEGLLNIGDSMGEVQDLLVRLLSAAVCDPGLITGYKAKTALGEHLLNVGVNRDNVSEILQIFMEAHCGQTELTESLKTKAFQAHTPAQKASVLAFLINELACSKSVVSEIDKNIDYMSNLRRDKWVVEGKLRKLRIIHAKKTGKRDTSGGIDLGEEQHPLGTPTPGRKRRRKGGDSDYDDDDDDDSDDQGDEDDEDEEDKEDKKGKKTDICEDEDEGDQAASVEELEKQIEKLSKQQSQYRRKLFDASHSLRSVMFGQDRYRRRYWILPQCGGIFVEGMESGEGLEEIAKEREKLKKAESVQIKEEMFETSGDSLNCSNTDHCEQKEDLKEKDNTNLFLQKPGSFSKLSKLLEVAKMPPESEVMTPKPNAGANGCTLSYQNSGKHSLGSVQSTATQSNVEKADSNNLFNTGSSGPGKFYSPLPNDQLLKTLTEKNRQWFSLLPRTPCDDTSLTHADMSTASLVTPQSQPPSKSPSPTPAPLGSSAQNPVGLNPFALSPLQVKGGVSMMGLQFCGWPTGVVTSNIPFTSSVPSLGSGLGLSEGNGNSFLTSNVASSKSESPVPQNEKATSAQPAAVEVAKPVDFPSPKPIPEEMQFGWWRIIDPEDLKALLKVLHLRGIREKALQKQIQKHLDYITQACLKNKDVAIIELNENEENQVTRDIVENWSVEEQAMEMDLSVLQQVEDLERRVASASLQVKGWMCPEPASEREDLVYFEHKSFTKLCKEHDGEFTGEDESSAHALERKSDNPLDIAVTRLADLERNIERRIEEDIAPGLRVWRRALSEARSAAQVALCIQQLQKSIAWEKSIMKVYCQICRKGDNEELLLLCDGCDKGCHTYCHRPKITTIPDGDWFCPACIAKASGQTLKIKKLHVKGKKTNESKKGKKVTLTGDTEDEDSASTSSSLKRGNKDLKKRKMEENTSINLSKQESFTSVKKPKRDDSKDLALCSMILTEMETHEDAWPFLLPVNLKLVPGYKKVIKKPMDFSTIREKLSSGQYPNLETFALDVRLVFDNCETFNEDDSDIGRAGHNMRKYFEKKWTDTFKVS
Excerpt: BAZ2B (bromodomain adjacent to zinc finger domain, 2B) belongs to a family of ubiquitously expressed bromodomain containing proteins, which biological function has not yet been elucidated. […] The interaction of BAZ2B with ISWI mediated by the BAZ1 motif has recently been described. […] The protocol is based on the AlphaScreen (PerkinElmer) displacement assay developed by NCGC [5], but uses the peptide ligand Biot-H3K14Ac, a high affinity binding partner for BAZ2B, in an AlphaScreen format. Although AlphaScreen has significant advantages with its utility in a variety of epigenetic target assays, the primary screening data provided in this deposition should be used with caution due to the prevalence of screening artifacts. The top compound concentration tested was 110uM in this assay, which increases number of actives and potential artifacts. An AlphaScreen counterscreen is highly recommended to be run against any putative actives to eliminate non-specific artifacts. Alternatively, one can use other AlphaScreen assays in PubChem to filter out promiscuous hits. Eberharter, A. et al. ACF1 improves the effectiveness of nucleosome mobilization by ISWI through PHD-histone contacts. The EMBO journal 23, 4029-4039. 2004. PMID: 15457208 [2] Jones, M.H. et al. A novel family of bromodomain genes. Genomics 63, 40-45. 2000. PMID: 10662543 [3] Yasgar, et al. Compound Management for Quantitative High-Throughput Screening. JALA. 2008 Apr;13(2):79-89. PMID: 18496600 [4] Inglese, et al. Quantitative high-throughput screening: a titration-based approach that efficiently identifies biological activities in large chemical libraries. Proc Natl Acad Sci. 1;103(31):11473-8. 2006. PMID: 16864780 [5] Quinn et al. A chemiluminescence-based method for identification of histone lysine methyltransferase inhibitors. Mol Biosyst 6(5): 782-8. 2010. PMID: 20567762 [6] Baell,Holloway. New substructure filters for removal of pan assay interference compounds (PAINS) from screening libraries and for their exclusion in bioassays. J Med Chem. 53(7):2719-40. 2010. PMID: 20131845 NIH Molecular Libraries Probe Production Network [MLPCN] NIH Chemical Genomics Center [NCGC] Structural Genomics Consortium (SGC) NIH Grant: 5U54 MH084681-02
To each well of a 1,536w plate, 2ul of BAZ2B protein (final 50nM) and 1ul biotinylated histone peptide acetylated at Lys14 [b-H3(5-23)K14Ac] (final 50nM) were added in 1x PBS buffer, pH 7.4, containing 0.01% Tween-20, using a nanoliter dispenser. Formation of a protein-peptide complex proceeded at room temperature for 30 min. A Kalypsys pin-tool was employed to transfer 23 nL of library compound solution in DMSO to each well. Following a 30 min incubation of the protein-peptide complex with compounds at room temperature, a mixture of 40 ug/mL each streptavidin-coated donor and nickel chelate acceptor AlphaScreen beads (final 10 ug/mL) were added in a 1ul dispense for a final volume of 4ul. A brief centrifugation followed (1000rpm, 1 min) and were then incubated protected from the light for 20 min at room temperature. Plates were read on an EnVision multilabel plate reader using the 1,536 plate HTS AlphaScreen aperture (excitation time 80 ms, measurement time 240 ms).
On the % scale 0 is the no-effect control and ±100 the full control effect; potency means the concentration at half of the fitted maximal effect.

Structure (SMILES)	Potency	activity change, negative = inhibition
CC(=O)c1c(C)n(S(=O)(=O)c2ccc(Cl)cc2)c2ccc(NS(=O)(=O)c3ccc(Cl)cc3)cc12		-19.7%
CCOc1ccccc1NC(=O)CN1CCN(S(=O)(=O)c2ccc(Br)cc2)CC1		7.77% [at 57.1 µM]
COc1ccc(N2CCN(C(=O)C3CCN(C(=O)c4ccccc4Cl)CC3)CC2)cc1		1.59%
O=C(NCCCn1ccnc1)C(=O)NCC1OCCN1S(=O)(=O)c1cc(F)ccc1F (configuration not stated)	7.94 µM (active)	
COc1ccc(CCC(=O)NCc2ccc3c(c2)CCN3C(=O)c2ccc(F)cc2)cc1		-1.32%
S=c1[nH]nc(COc2ccccc2)n1-c1ccccc1		-0.261%
CCOC(=O)C1CCCN(C(=O)Cn2ncc3c(C)n(Cc4ccc(F)cc4)c(C)c3c2=O)C1 (configuration not stated)		9.72%
COc1cc(/C=C(\C#N)c2nc3c(s2)CC(C)CC3)ccc1O (configuration not stated)	50.1 µM (active)	
CCCN1CCc2nc(N3CCN(C)CC3)ncc2C1		3.12%
Cc1ccc(Cl)cc1N1CCN(C(=O)C2CCC(CNS(=O)(=O)c3cccs3)CC2)CC1 (configuration not stated)		-14.2%
Cc1cccc(N=Nc2c(O)[nH]c3ccc(F)cc23)c1		-13.2%
COc1ccc(C(=O)CCc2ccccc2O)c(OC)c1		-6.81%
COc1ccc(CCNC(=O)CCCCn2c(=O)c3ccccc3n(Cc3ccccc3)c2=O)cc1OC		0.11%
O=C(Nn1cc(C(=O)N2CCN(c3ccccc3F)CC2)c2ccccc2c1=O)c1cnccn1	28.2 µM (active)	
Cc1[nH]c2c(C(=O)N3CCCC(CCC(=O)NCc4ccccc4F)C3)cccc2c1C (configuration not stated)	70.8 µM (active)	
O=C(CCn1ccc([N+](=O)[O-])n1)Nc1nccs1		-7.33%
O=C(NC(=S)Nc1cc(C(F)(F)F)ccc1N1CCOCC1)c1ccc(-c2cccc(Cl)c2)o1		-35.6%
Cc1nnc(NCc2ccccc2)c2c1nnn2Cc1ccc(F)cc1		-0.128%
CCOc1cc(/C=C2\SC(N3CCCCC3)=NC2=O)ccc1O		4.95%
CCCCc1nc2ccccc2c(=O)n1NC(=O)c1c(O)c2cccc3c2n(c1=O)CC3		23.1%
O=C(CSc1nccn1-c1ccc(F)cc1)Nc1cccc2ccccc12	7.94 µM (active)	
C[C@H](NC(=O)c1ccccc1)C(=O)OCC(=O)c1c[nH]c2ccccc12		3.43%
CCOC(=O)c1cccc(NS(=O)(=O)c2cc(-c3cnc(C)o3)ccc2OC)c1		-8.57%
O=C(Nc1cc2c3c(c1)C1CCCC1CN3CC1CCCC21)c1ccc([N+](=O)[O-])cc1 (configuration not stated)	11.2 µM (active)	
O=C(COC(=O)c1cnc(Cl)c(Cl)c1)NCc1ccco1	50.1 µM (active)	
O=C(NCCc1csc(-c2ccc(C(F)(F)F)cc2)n1)C(=O)Nc1ccc(F)c(Cl)c1		1.15%

Structure (SMILES)	Potency	activity change, negative = inhibition
O=c1[nH]c(NCCO)nnc1Cc1ccc(Cl)cc1		-11.6%
COc1ccc(CNc2nc(-c3ccc(Cl)cc3)nn2C(=O)c2ccccc2)cc1		8.67%
CCCS(=O)(=O)c1c(Nc2ccccc2C)sc(C(=O)c2ccccc2)c1N		-30.6%
CCOc1ccccc1NC(=O)Cn1c2ncccc2c(=O)n1-c1ccc(C)c(C)c1		5.16%
Cc1ccccc1-c1nc(SCC(=O)N(C)c2ccccc2)c2c(=O)n(C)c(=O)n(C)c2n1		2.53%
CCOc1cc(-c2nnc(SCC(=O)NC3CCCCC3)nc2-c2ccc(OC)c(OCC)c2)ccc1OC	79.4 µM (active)	
CCN1CCC2(CC1)N=C(c1ccc(F)cc1)C(=S)N2C(=O)c1ccc(C)cc1	44.7 µM (active)	
Cc1ccc(C)c(N2CCN(c3ccc4cc(S(=O)(=O)N5CCC(C)CC5)ccc4n3)CC2)c1		-30.7%
O=C(CC1N=C2c3ccccc3N=C(SCc3ccc(F)cc3)N2C1=O)NCc1cccs1 (configuration not stated)		9.88%
CCOC(=O)c1oc2ccc(S(=O)(=O)n3nc(-c4ccccc4OC)cc3N)cc2c1C		-16%
COc1cccc(NC(=O)C2C(c3ccccc3)C2(Cl)Cl)c1 (configuration not stated)		3.62%
CCOc1ccccc1CNS(=O)(=O)c1cc(-c2cc(C)no2)ccc1C		0.315%
COc1ccc(C2C=C(c3ccc(Br)cc3)Nc3nc(NS(C)(=O)=O)nn32)cc1 (configuration not stated)		3.31%
COc1ccccc1OCCNCC(O)COc1cccc2[nH]c3ccccc3c12 (configuration not stated)	39.8 µM (active)	
Cc1ccc(N2CCN(c3ccc(C)cc3)C2c2ccccn2)cc1	50.1 µM (active)	
Cc1ccc(-c2nn(-c3ccccc3)cc2/C=C/C(=O)Nc2cccc(S(N)(=O)=O)c2)cc1		-24.1%
COc1cccc(CNC(=O)c2ccc3c(Cl)c4c(nc3c2)CCCC4)c1		-9.46%
O=C(O)c1ccc2c(c1)N(Cc1ccc(F)cc1)C(=O)c1ccccc1S2=O (configuration not stated)		4.07%
CCS(=O)(=O)C1=NSC2=NC(=O)/C(=C\c3ccc(OS(=O)(=O)c4ccccc4)cc3)C(=N)N21	56.2 µM (active)	
COc1ccccc1N1CCN(C2C(=O)c3ccccc3N2C(C)=O)CC1 (configuration not stated)		-23.9%
CC1CCN(S(=O)(=O)c2ccc3c(c2)N(CC(=O)NCc2ccccc2Cl)C(=O)CO3)CC1		-6.03%
COc1ccc(C(=O)Nc2nonc2-c2ccc(OC)c(OC)c2)cc1Cl		5.28%
CCS(=O)(=O)c1ncc(N(Cc2ccc(F)cc2)Cc2ccco2)c(C(=O)Nc2cc(C)ccc2C)n1		-1.24%
CCOc1ccccc1C(=O)NC1(C(F)(F)F)NC(=O)N(CCc2ccc(OC)c(OC)c2)C1=O (configuration not stated)		-25.7%
COc1ccc(-c2nc(CN3CCC(C(=O)NCc4ccccc4)CC3)c(C)o2)cc1OC		-9.57%
Cc1ccc(CN2CCC(CNC(=O)c3cnn(-c4ccc(C)cc4)c3C3CCN(C(=O)OC(C)(C)C)CC3)CC2)cc1		-7.01% [at 57.1 µM]
